The source of these data is PubChem BioAssay.

Molecules are shown by their SMILES. A number with no mark means an inactive call. Some of the results follow. Calls of active or inactive are those of the source. Cut-off read from the data, not from the text of the source, unless noted: active = inhibition above about 23%; inactive = the rest.

The target in one test is Protein-arginine deiminase type-4 (Homo sapiens) (UniProt Q9UM07). Put plainly: human PAD4 inhibitors, confirmation, biochemical, fluorescence polarization (AID 488796;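 active = mean inhibition across replicates above the hit cutoff set by the earlier primary screen, cut at about 15% in these data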;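 note: inhibitors block active-site labeling by the probe so polarization falls; 0% = PAD4 with probe and DMSO and 100% = probe without PAD4 enzyme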). The note with it: recombinant PAD4, RCA probe fluorescence polarization; at 6.36 µM; active compounds read high.
Sequence of Protein-arginine deiminase type-4 (Homo sapiens) (Q9UM07 whole entry, looked up): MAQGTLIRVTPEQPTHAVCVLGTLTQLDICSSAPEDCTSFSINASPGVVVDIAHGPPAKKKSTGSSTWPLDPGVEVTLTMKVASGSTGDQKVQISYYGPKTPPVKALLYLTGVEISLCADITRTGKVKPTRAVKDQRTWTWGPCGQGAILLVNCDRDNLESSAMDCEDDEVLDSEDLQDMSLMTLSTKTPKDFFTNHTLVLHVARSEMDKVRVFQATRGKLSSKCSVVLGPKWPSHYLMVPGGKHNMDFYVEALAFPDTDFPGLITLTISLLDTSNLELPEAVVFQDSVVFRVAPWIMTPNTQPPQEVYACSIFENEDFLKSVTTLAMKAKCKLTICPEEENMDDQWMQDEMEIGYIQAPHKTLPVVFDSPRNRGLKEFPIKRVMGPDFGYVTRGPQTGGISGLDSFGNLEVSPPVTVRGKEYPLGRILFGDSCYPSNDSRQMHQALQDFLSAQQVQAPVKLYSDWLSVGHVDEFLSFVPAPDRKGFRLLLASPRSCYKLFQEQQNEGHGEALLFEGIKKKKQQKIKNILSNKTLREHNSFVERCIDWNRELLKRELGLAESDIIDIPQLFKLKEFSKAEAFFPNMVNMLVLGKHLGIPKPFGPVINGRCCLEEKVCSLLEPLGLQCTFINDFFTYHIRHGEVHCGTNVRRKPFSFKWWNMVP
As for `Cc1nn(Cc2ccccc2)c(C)c1CNC(=O)c1ccc(F)c(S(=O)(=O)N2CCOCC2)c1`, the inhibition is 3.62%. On the same count and under the same terms, as for `COc1ncnc2c1N=C1CC(C)(C)CC(N)=C1S2`, the figure is 24.1% (active); as for `Cc1nn(C(=O)c2ccoc2C)c(N)c1-c1ccccc1`, 1.71%.

As to `CCN1CC=C2C(C#N)=C(N)C(C#N)(C#N)[C@H](c3ccoc3)[C@H]2C1`, the inhibition was 10.3%.

For a further test, the target named is Nuclear receptor subfamily 5 group A member 2 (Homo sapiens) (UniProt O00482). Put plainly: LRH-1 (NR5A2) inverse agonists, retest, confirmation, cell-based, luminescence (AID 651613; in the data active = inhibition above about 42%;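 note: HEK293T cells co-transfected with LRH-1 and StAR promoter luciferase reporter; 0% = vehicle wells and 100% = parental cells lacking receptor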). The note with it: cell-based LRH-1 luciferase reporter, inverse agonism; at 3.6 µM; active compounds read high. (In general: In a reporter assay the amount or activity of a reporter protein is the signal.)
Sequence of Nuclear receptor subfamily 5 group A member 2 (Homo sapiens) (O00482 whole entry, looked up): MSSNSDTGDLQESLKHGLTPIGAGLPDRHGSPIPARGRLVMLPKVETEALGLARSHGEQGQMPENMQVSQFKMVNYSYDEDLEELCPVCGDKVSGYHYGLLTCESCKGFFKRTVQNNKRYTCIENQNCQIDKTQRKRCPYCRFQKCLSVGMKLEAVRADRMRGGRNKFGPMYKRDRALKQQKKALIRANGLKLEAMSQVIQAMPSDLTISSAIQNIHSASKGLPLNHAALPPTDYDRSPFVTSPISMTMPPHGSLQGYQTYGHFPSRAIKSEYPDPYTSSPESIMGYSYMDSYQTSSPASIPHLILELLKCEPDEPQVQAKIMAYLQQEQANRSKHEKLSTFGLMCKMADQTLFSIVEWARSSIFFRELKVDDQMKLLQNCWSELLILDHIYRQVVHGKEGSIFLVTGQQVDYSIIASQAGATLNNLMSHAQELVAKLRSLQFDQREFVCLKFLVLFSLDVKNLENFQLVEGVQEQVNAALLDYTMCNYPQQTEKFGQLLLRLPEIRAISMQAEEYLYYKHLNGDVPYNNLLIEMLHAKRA
For the compound `CC[C@]1(O)C[C@@H]2CN(CCc3c([nH]c4ccccc34)[C@@](C(=O)OC)(c3cc4c(cc3OC)N(C)[C@H]3[C@@](O)(C(=O)OC)[C@H](OC(C)=O)[C@]5(CC)C=CCN6CC[C@]43[C@@H]65)C2)C1`, the inhibition is 42.5% (active). The same measure, in the same setting: in the case of `Cc1cccn2c(=O)c3cc(C(=O)NCCN4CCOCC4)c(=N)n(Cc4cccnc4)c3nc12` it was 57.8% (active); in that of `COc1ccc(Nc2nc(-c3cccnc3)nc3ccccc23)cn1`, 43.9% (active).

In another test the target is Steroidogenic factor 1 (Homo sapiens) (UniProt Q13285). Put plainly: SF1 (NR5A1) inverse agonists, counter-screen for LRH-1 inverse agonist project, cell-based, luminescence, high throughput (AID 651614; in the data active = inhibition above about 44%;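 note: cells cotransfected with StAR promoter reporter and SF1 expression vector; 0% = vehicle on cells with receptor and 100% = vehicle on cells lacking receptor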). The note with it: cell-based SF1 luciferase reporter, at 3.6 µM, active compounds read high. (Counterscreens check selectivity or assay interference.)
Sequence of Steroidogenic factor 1 (Homo sapiens) (Q13285 whole entry, looked up): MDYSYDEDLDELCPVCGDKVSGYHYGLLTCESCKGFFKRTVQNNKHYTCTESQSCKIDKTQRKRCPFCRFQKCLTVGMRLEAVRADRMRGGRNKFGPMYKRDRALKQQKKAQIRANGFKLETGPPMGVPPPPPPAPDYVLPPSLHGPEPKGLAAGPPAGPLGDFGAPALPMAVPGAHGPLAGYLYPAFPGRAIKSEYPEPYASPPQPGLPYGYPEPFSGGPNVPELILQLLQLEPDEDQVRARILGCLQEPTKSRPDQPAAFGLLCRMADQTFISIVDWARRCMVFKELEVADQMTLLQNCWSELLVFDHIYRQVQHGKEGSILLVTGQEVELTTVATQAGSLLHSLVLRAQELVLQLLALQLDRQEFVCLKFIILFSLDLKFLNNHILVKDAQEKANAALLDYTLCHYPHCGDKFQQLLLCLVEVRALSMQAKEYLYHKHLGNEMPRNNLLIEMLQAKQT
On to `CC[C@]1(O)C[C@@H]2CN(CCc3c([nH]c4ccccc34)[C@@](C(=O)OC)(c3cc4c(cc3OC)N(C)[C@H]3[C@@](O)(C(=O)OC)[C@H](OC(C)=O)[C@]5(CC)C=CCN6CC[C@]43[C@@H]65)C2)C1`, for which the inhibition is 61.2% (active). Regarding `Cc1cccn2c(=O)c3cc(C(=O)NCCN4CCOCC4)c(=N)n(Cc4cccnc4)c3nc12`, the inhibition was 49.1% (active). With `COc1ccc(Nc2nc(-c3cccnc3)nc3ccccc23)cn1`, the inhibition is 53.2% (active).

Tested on in another test: not listed separately
Nature of the test: compounds interfering with TAMRA-BSA probe, counter-screen for TCR-CD3 interaction inhibitor project, biochemical, fluorescence, TAMRA-labeled BSA (AID 652035).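 Note: 0% = buffer low control and 100% = reference high control.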 The note with it: TAMRA-labeled BSA probe fluorescence counterscreen; at 9.4 µM; active compounds read high.
`CC12CCC(C(=O)N(NC(=O)c3ccccc3O)C1=O)C2(C)C` (stereo not drawn): the inhibition is 23.1% (active). As to `CCCC1OC23CCCCC2C(C#N)(C#N)C1(C#N)C(=N)O3` (stereo not drawn), the inhibition was 20%. For the compound `O=c1ccc2c(-c3ccccc3S(=O)(=O)O)c3ccc(O)c(O)c3oc-2c1O`, the inhibition was -101%. The same measure, in the same setting: as for `C=C1c2c(Cl)ccc(O)c2C(O)=C2C(=O)[C@]3(O)C(O)=C(C(N)=O)C(=O)[C@@H](N(C)C)[C@@H]3[C@@H](O)C12` (stereo partly drawn), the figure is -9.22%.

The subject of a further test is T-cell receptor (TCR)-CD3 interaction, human. Nature of the test: TCR-CD3 interaction inhibitors, retest, confirmation, biochemical, fluorescence, TAMRA-labeled TCR probe (AID 652036; in the data active = inhibition above about 19%). The note with it: TAMRA-labeled TCR probe fluorescence binding assay; at 9.4 µM; active compounds read high.
As for `CC12CCC(C(=O)N(NC(=O)c3ccccc3O)C1=O)C2(C)C` (stereo not drawn), the inhibition was 30% (active). Same read-out and setting: as for `CCCC1OC23CCCCC2C(C#N)(C#N)C1(C#N)C(=N)O3` (stereo not drawn), the figure is 10.8%; as for `O=c1ccc2c(-c3ccccc3S(=O)(=O)O)c3ccc(O)c(O)c3oc-2c1O`, -20.4%. For the compound `C=C1c2c(Cl)ccc(O)c2C(O)=C2C(=O)[C@]3(O)C(O)=C(C(N)=O)C(=O)[C@@H](N(C)C)[C@@H]3[C@@H](O)C12` (stereo partly drawn), the inhibition is 20.7% (active).

The inhibition is the change of the read-out against control, counted positive when it falls.
